ARNT TACC3 PPI: disruptors of human ARNT/TACC3 interaction. Q9Y6A5. AlphaScreen His-ARNT PAS-B/GST-TACC3 binding, luminescence; TACC3 fragment carries E629A point mutation. inhibition, % at 9.99 µM. 390,000 tested, 0.66% active;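 active = mean inhibition of replicates at least 50% and at least half of replicates each reaching 50%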
hiPSC survival: hiPSC single-cell survival enhancement. 360,000 tested, 0.044% active. survival enhancement, % at 20 µM. AID 602274. ATPlite luminescence; 100% = ROCK inhibitor wells, 0% = DMSO; in the data active = survival enhancement above about 18%;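 note: cells exposed to compounds for 16 hours before the ATP read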
ABCB6 inh MLPCN: blocks the human ABCB6 transporter. Q9NP58. K562-ABCB6 porphyrin accumulation, flow cytometry, 1 h; active compounds read low. fluorescence ratio to DMSO, % at 10 µM. 360,000 tested, 0.19% active. AID 602162;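 active = fluorescence ratio to DMSO below 75%, the collection mean minus 3 SD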;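 note: signal is porphyrin accumulated inside mitochondria; lower ratio means ABCB6 inhibition with less porphyrin fluorescence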
Target sequence (Q9NP58 whole entry, looked up): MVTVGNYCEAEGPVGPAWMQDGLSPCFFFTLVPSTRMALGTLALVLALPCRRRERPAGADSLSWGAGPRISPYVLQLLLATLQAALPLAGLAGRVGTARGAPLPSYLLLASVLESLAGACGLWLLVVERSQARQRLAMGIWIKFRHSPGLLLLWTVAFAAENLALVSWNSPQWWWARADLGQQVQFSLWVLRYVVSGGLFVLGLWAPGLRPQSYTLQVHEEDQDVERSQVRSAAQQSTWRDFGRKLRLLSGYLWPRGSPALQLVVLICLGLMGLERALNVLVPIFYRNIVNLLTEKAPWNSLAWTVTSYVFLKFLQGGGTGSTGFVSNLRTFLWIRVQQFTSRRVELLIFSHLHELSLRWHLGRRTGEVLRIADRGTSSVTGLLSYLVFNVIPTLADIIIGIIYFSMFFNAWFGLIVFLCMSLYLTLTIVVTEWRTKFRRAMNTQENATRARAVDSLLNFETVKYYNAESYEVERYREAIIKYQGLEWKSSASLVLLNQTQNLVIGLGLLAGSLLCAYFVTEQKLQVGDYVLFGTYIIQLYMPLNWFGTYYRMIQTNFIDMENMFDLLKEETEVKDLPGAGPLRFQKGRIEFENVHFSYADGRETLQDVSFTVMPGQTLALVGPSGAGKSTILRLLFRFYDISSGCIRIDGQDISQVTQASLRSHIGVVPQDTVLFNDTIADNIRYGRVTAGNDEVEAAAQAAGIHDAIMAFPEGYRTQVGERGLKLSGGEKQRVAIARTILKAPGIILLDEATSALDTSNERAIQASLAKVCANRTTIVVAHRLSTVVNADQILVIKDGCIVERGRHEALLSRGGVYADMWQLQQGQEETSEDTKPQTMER
NRP1-CendR mod: alters CendR peptide binding to human NRP-1. O14786. FAM-RPARPAR peptide binding to NRP-1, fluorescence polarization. inhibition, % at 25 µM. 360,000 tested, 0.85% active;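 active = inhibition or corrected inhibition above about 18%, plus a signal ratio from 0.5 to 1.5, limit read from the data, passing the limit was not always enough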
GSIS activator: primary screen for activators of insulin secretion dependent on glucose, INS-1E cells, GLuc reporter luminescence; INS-1E GLuc reporter insulin secretion, 2-3 h; AID 743287; 370,000 tested, 0.61% active; activation, % at 16.6 µM;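 active = lowest replicate activation of at least 40%, so every replicate reaches that level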
Each line names hits and unclear results; the compound was inactive in the other large screens. Rows were chosen to be rich in hits. Some 1.8% of all compounds tested hit in one or more screens of this group.

COc1ccccc1CNC(=O)C[C@H]1CC[C@@H]2[C@H](COC[C@H](O)CN2C(=O)Nc2ccc(Cl)cc2)O1	none (no result: hiPSC survival, ABCB6 inh MLPCN, NRP1-CendR mod)
CC(C)(C)OC1NS(=O)(=O)OCC1NCOC(Cl)(Cl)Cl (stereo not given)	NRP1-CendR mod 26
CCn1ncc2c1C(=O)NC1c3ccccc3C(=O)N21 (stereo not given)	GSIS activator 51
CCC1=C(OC(=O)N(CC)CC)N2C(=O)OC(=NCC(=O)OC)[C@]2(Cc2ccccc2)[C@H]2C1=CC[C@H]1C(=O)N(CC(=O)OC)C(=O)[C@H]12	NRP1-CendR mod 27
O=C(C[C@H]1CC[C@@H]2[C@H](COC[C@@H](O)CN2Cc2cccc(C(F)(F)F)c2)O1)NCc1ccncc1	none (no result: hiPSC survival, ABCB6 inh MLPCN, NRP1-CendR mod)
O=c1c2ccccc2nc(-c2ccco2)n1/N=C/c1ccco1	GSIS activator 54
CCOc1ccc(CCNC(=O)COC(=O)c2cccc(S(=O)(=O)N(C)C)c2)cc1OCC	none
CCOc1ccc(CCNC(=O)c2c(C)noc2C)cc1OCC	none
O=S1(=O)NC(C2CC2c2ccccc2)CCO1 (stereo not given)	NRP1-CendR mod 23.3
CCn1nnc(NC(=O)c2cccnc2Cl)n1	none (no result: ARNT TACC3 PPI, GSIS activator)
COC(=O)C1=C(C(=O)OC)[C@@H]2N(C)c3ccc(OC)cc3[C@@]23C[C@@H](C(=O)OC)N(C(=O)CC(C)C)C3=N1	NRP1-CendR mod 26
CCC(C)c1ccccc1OCCn1ccnc1 (stereo not given)	GSIS activator 48
Cc1ccccc1-c1cnc2c(c1)C(=O)N([C@@H](C)CO)C[C@@H](C)[C@H](CN(C)C(=O)CC1CC1)O2	none (no result: ARNT TACC3 PPI, hiPSC survival, ABCB6 inh MLPCN, NRP1-CendR mod)
O=C(COc1ccc(F)cc1)NCCCn1ccnc1	none
Cc1ccnc(NC(=O)CCC(=O)N(CC(=O)NC2CCCCC2)Cc2ccccc2)c1	NRP1-CendR mod 31
O=C(CN1C(=O)c2ccccc2C1=O)OCC(=O)c1ccc(F)cc1	none
CCOc1ccc(CCNC(=O)COC(=O)Cn2nc(C)c([N+](=O)[O-])c2C)cc1OCC	GSIS activator 56
CC(C)Cn1cnc2c1c(=O)n(CC(=O)NC(=O)NC(C)(C)C)c(=O)n2Cc1ccccc1	NRP1-CendR mod 18
CN(c1ccccc1)S(=O)(=O)c1ccc(NC(=O)c2nc(S(C)(=O)=O)ncc2Cl)cc1	ABCB6 inh MLPCN 40.0
O=C(CN1C2=NCCN2c2ccccc21)c1ccco1	NRP1-CendR mod 32 (no result: GSIS activator)
COc1cccc(NC(=O)CSC2=NN3CCCC(=O)N=C3S2)c1	NRP1-CendR mod 30 (no result: ARNT TACC3 PPI)
O=C(COc1ccccc1-c1ccccc1)NCc1ccco1	none
COC(=O)C1=C(C)NC(c2c(O)ccc3ccccc23)C(C(=O)OC)=C1C (stereo not given)	GSIS activator 53
O=C1CCCCN1CCC(=O)N1CCCC(N2CCN(c3ccccc3)CC2)C1 (stereo not given)	none
CC(=O)c1ccc(-c2ccc(C(=O)Nc3nc(-c4ccccn4)cs3)o2)cc1	ARNT TACC3 PPI 49.6
COc1cc(NC(=O)c2cc([N+](=O)[O-])ccc2NC(=O)CNCc2ccccn2)cc(OC)c1	ARNT TACC3 PPI 37.8
O=C(Cc1ccccn1)NCC[C@@H]1CC[C@H](NS(=O)(=O)c2ccc(F)cc2)[C@H](CO)O1	none (no result: hiPSC survival, ABCB6 inh MLPCN, NRP1-CendR mod)
CCc1onc(C)c1C(=O)Nc1ccc(N2CCOCC2)cc1	GSIS activator 41.5
C[C@@H]1CN([C@@H](C)CO)S(=O)(=O)c2ccc(-c3cccnc3)cc2O[C@H]1CN(C)C(=O)C1CC1	none (no result: ARNT TACC3 PPI, hiPSC survival, ABCB6 inh MLPCN, NRP1-CendR mod)
C[C@@H]1CN([C@@H](C)CO)C(=O)CCCn2cc(nn2)CO[C@@H]1CN(C)Cc1ccc(Cl)c(Cl)c1	none (no result: ARNT TACC3 PPI, hiPSC survival, ABCB6 inh MLPCN, NRP1-CendR mod)
O=C1C[C@@](C(=O)NCCN2CCOCC2)(c2ccc([N+](=O)[O-])cc2)[C@@H](c2ccc(CO)cc2I)N1CC12CC3CC(CC(C3)C1)C2	none (no result: hiPSC survival, ABCB6 inh MLPCN, NRP1-CendR mod, GSIS activator)
O=C(C[C@H]1CC[C@H](NS(=O)(=O)c2cccc(F)c2)[C@@H](CO)O1)N1CCCCC1	none (no result: hiPSC survival, ABCB6 inh MLPCN, NRP1-CendR mod)
COc1ccc(-c2cnc3c(c2)C(=O)N([C@H](C)CO)C[C@@H](C)[C@H](CN(C)S(C)(=O)=O)O3)cc1	none (no result: hiPSC survival, ABCB6 inh MLPCN, NRP1-CendR mod)
Cc1cccc(NC(=O)NNC(=O)c2ccccn2)c1	ARNT TACC3 PPI 48.1
CC(NS(=O)(=O)c1cn(C)c(=O)n(C)c1=O)c1ccccc1 (stereo not given)	NRP1-CendR mod 26
CNC[C@H](CC1CCCCC1)NC[C@H](Cc1ccccc1)NCCC12CC3CC(CC(C3)C1)C2	GSIS activator 649
O=C1CSC(=S)N1/N=C/c1cccnc1	ARNT TACC3 PPI 38.9
C=CCn1c(CCNC(=O)c2ccc(Cl)c(Cl)c2)nnc1SCCOc1ccc(OC)cc1	NRP1-CendR mod 26
Clc1ccc(-c2cnnc(-c3ccccn3)n2)cc1	ARNT TACC3 PPI 61
N[C@@H]1CC[C@@H](CCn2cc(C3CCCCC3)nn2)O[C@H]1CO	none (no result: hiPSC survival, ABCB6 inh MLPCN, NRP1-CendR mod)
COCC(=O)N1CC2(C1)CN(C(=O)Nc1ccccc1F)[C@@H](CO)c1c2c2ccc(OC)cc2n1C	none (no result: ARNT TACC3 PPI, hiPSC survival, ABCB6 inh MLPCN, NRP1-CendR mod)
COc1ccc(CN(C)C(=O)c2cc(-c3ccc(OC)c(OC)c3)nc3ccccc23)c(OC)c1	GSIS activator 58
C/C(=N/NC(=O)c1ccc(Br)s1)c1ccncc1	GSIS activator 50
COC(=O)C1=C(C)NC(C)=C(C(=O)OC)C1c1cc2cc(C)ccc2[nH]c1=O	none
Cc1ccc(NC2=C/C(=N\S(=O)(=O)c3cccs3)c3ccccc3C2=O)c(C)c1	none (no result: GSIS activator)
COc1ccc(-c2ccc(/C=C3/C(=N)N4C=CSC4=NC3=O)o2)c([N+](=O)[O-])c1	GSIS activator 158
O=C(c1ccco1)N1CCN(/C(=N/S(=O)(=O)c2cccs2)c2ccccc2Cl)CC1	NRP1-CendR mod 27 (no result: GSIS activator)
O=C(CCC(=O)c1cccs1)NNC(=O)c1ccccc1Cl	NRP1-CendR mod 27
CCC(=O)N1C[C@H](C)[C@H](OC)CN(C)C(=O)c2ccc(NC(=O)COC)cc2OC[C@H]1C	none (no result: ARNT TACC3 PPI, hiPSC survival, ABCB6 inh MLPCN, NRP1-CendR mod)
Cc1cc(C)c2c(C)nn(-c3ccccc3)c2n1	none (no result: GSIS activator)
CCCC(c1nnnn1CC1CCCO1)N1CCN(c2nc3ccccc3s2)CC1 (stereo not given)	none (no result: GSIS activator)
O=C(Nc1ccc(NC(=O)C2CC2)cn1)c1ccccc1	none
O=C(Nc1cccc(F)c1)N1CC(=O)N2[C@H](CO)[C@H](c3ccc(-c4ccccc4F)cc3)[C@H]2C1	none (no result: ARNT TACC3 PPI, hiPSC survival, ABCB6 inh MLPCN, NRP1-CendR mod)
O=C(CSc1nnc(CNC(=O)C23CC4CC(CC(C4)C2)C3)n1-c1ccccc1)Nc1ccc(F)cc1	NRP1-CendR mod 27
COc1cccc(C#Cc2ccc3c(c2)O[C@@H](CN(C)C(=O)c2ccccn2)[C@H](C)CN([C@H](C)CO)S3(=O)=O)c1	none (no result: hiPSC survival, ABCB6 inh MLPCN, NRP1-CendR mod)
Cc1ccc2cc(C#N)c(SCC(=O)N3CCCc4ccccc43)nc2c1C	NRP1-CendR mod 23.5 (no result: GSIS activator)
COC(=O)c1c(CC[C@@H](CO)NC(=O)N[C@H](Cc2ccccc2)Cn2cc(-c3ccccn3)nn2)oc(C(C)=O)c1C(=O)OC	ARNT TACC3 PPI 22 (no result: hiPSC survival, ABCB6 inh MLPCN, NRP1-CendR mod, GSIS activator)
CN1CCN(Cc2cc(COCc3ccccc3)c3cccnc3c2O)CC1	none
C=CCN(C(=O)c1csnn1)C(C(=O)NCc1ccccc1)c1c(F)cccc1Cl (stereo not given)	NRP1-CendR mod 27

High-throughput results from PubChem BioAssay.
